Measured potencies and affinities stand elsewhere.
How the values were obtained:
[1] = test system: Klebsiella pneumoniae; conditions: Concentration 20 uM; ASSAY_TEST Inhibition of Bacterial Growth; detection method Absorption (OD600); MEDIA CAMHB; plate type 384well; NBS; CORNING #3640; time 18 hr
[2] = test system: Candida albicans; conditions: 20 µM
[3] = test system: Cryptococcus neoformans; conditions: Concentration 20 uM; ASSAY_TEST Inhibition of Fungal Growth; detection method Resazurin; Absorption (OD600-OD570); plate type 384well; NBS; CORNING #3640

Row | SMILES | Inhibition [1] | Inhibition [2] | Inhibition [3]
1 | O=C(NCCN1CCOCC1)c1ccc(Cl)cc1 [MOCLOBEMIDE] | 9.06% | 3.1% | -2.98%
2 | OCc1cccnc1 [NICOTINYL ALCOHOL] | 6.16% | 2.84% | -7.14%
3 | NS(=O)(=O)c1cc(C(=O)O)c(NCc2ccco2)cc1Cl [FUROSEMIDE] | 9.57% | 3.34% | -7.53%
4 | CC(C(O)c1ccc(O)cc1)N1CCC(Cc2ccccc2)CC1.O.O=C(O)C(O)C(O)C(=O)O (stereo not given) | 15.53% | 2.38% | -4.72%
5 | Cc1cccc(Nc2ccncc2S(=O)(=O)NC(=O)NC(C)C)c1 [TORSEMIDE] | 8.97% | 2.49% | 0.39%
6 | CCOC(=O)c1ccc(OC(=O)CCCCCN=C(N)N)cc1.CS(=O)(=O)O | 15.95% | 3.2% | -7.27%
7 | OC[C@H]1O[C@@H](Oc2cc(O)cc(/C=C/c3ccc(O)cc3)c2)[C@H](O)[C@@H](O)[C@@H]1O [PICEID] | 6.92% | 3.19% | -0.2%
8 | CC(=O)O[C@@]12CO[C@@H]1C[C@H](O)[C@@]1(C)C(=O)[C@H](O)C3=C(C)[C@@H](OC(=O)[C@H](O)[C@@H](NC(=O)OC(C)(C)C)c4ccccc4)C[C@](O)([C@@H](OC(=O)c4ccccc4)[C@H]21)C3(C)C | 11.64% | 1.38% | -6.01%
9 | CC(C)(C)NCC(O)COc1cccc2c1CC(O)C(O)C2 (stereo not given) [NADOLOL] | 10.61% | 1.18% | -8.66%
10 | Cn1nnc2c(C(N)=O)ncn2c1=O [TEMOZOLOMIDE] | 7.88% | 1.91% | -1.17%
11 | Cc1cccc(CCN2CCC(C(=O)c3ccc(NS(C)(=O)=O)cc3)CC2)n1.Cl.Cl | 0.58% | 2.81% | -8.23%
12 | COC(=O)C1=C(C)NC(C)=C(C(=O)OCCN(C)Cc2ccccc2)C1c1cccc([N+](=O)[O-])c1.Cl (stereo not given) [NICARDIPINE HYDROCHLORIDE] | -5.88% | 0.94% | -9.15%
13 | CNC(=C[N+](=O)[O-])NCCSCc1csc(CN(C)C)n1 [NIZATIDINE] | 14.45% | 0.73% | -0.19%
14 | CC1(C)S[C@@H]2[C@H](/N=C/N3CCCCCC3)C(=O)N2[C@H]1C(=O)O [AMDINOCILLIN] | 18.13% | 4.08% | -5.88%
15 | CNCCCC12CCC(c3ccccc31)c1ccccc12.Cl [MAPROTILINE HYDROCHLORIDE] | 10.44% | 3.58% | -10.89%
16 | CCN1CCCC1CNC(=O)c1cc(S(=O)(=O)CC)c(N)cc1OC (stereo not given) [AMISULPRIDE] | 4.49% | 1.45% | -4%
17 | Cl.Nc1nc2ccc(OC(F)(F)F)cc2s1 | 11.2% | 2.98% | -9.1%
18 | COc1cc(/C=C/c2ccc(O)cc2)cc(OC)c1 [PTEROSTILBENE] | 7.46% | 3.65% | -0.34%
19 | CC(=O)OCC(=O)C12OC3(CCCC3)OC1CC1C3CCC4=CC(=O)C=CC4(C)C3(F)C(O)CC12C (stereo not given) | 13.26% | 3.39% | 1.74%
20 | CCCSc1ccc2[nH]c(NC(=O)OC)nc2c1 [ALBENDAZOLE] | 3.18% | 2.62% | 42.52%
21 | O=C([O-])c1cc(=O)c2c(OCC(O)COc3cccc4oc(C(=O)[O-])cc(=O)c34)cccc2o1.[Na+].[Na+] [CROMOLYN SODIUM] | 6.64% | 2.62% | 0.69%
22 | CC(C)OC(=O)CCC/C=C\C[C@@H]1[C@@H](CC[C@@H](O)CCc2ccccc2)[C@H](O)C[C@@H]1O [LATANOPROST] | 18.51% | 0.35% | -2.04%
23 | C[C@]12CCC(=O)C=C1CC[C@@H]1[C@@H]2[C@@H](O)C[C@@]2(C)[C@H]1CC[C@]2(O)C(=O)CO [HYDROCORTISONE] | 5.06% | 1.65% | -3.64%
24 | CO[C@H]1O[C@@H]2O[C@@]3(C)CC[C@H]4[C@H](C)CC[C@@H]([C@H]1C)[C@@]24OO3 | 9.17% | 19.1% | 6.04%
25 | Cl.Clc1cccc(Cl)c1NC1=NCCN1 [CLONIDINE HYDROCHLORIDE] | 4.94% | 3.3% | -10.31%
